Tg IFNy HTS: T. gondii growth inhibition under IFN-gamma; Toxoplasma gondii growth in IFN-gamma-treated host cells; stronger effect = lower value; activity change, negative = inhibition, % (concentration not given with the values); actives 3.8% (n = 69,000); in the data active means activity change below about -70%, passing the limit was not always enough;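 further: host cells are HeLa cells infected with Toxoplasma gondii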
Numbers stand for hits; – = inactive; ! = not confirmed by another sample. Shown is part of a subset that was picked to be rich in hits.

SMILES	Tg IFNy HTS
Cc1cccc(N2CCC3(CC2)CN(c2ncccn2)CCO3)n1	–
Nc1ncnc2c1c(-c1cccc(OCc3ccccc3)c1)cn2C1CC(CN2CCCC2)C1 (configuration not stated)	-74.0
CC(C)c1nccc(-c2nccn2C(C)c2ccc(-n3cncn3)cc2)n1 (configuration not stated)	–
Clc1cccc(CSc2nc(NC3CCCCC3)c3ccccc3n2)c1	–
COCC(=O)N1[C@@H]2Cn3c(ccc(/C=C/c4ccccc4)c3=O)[C@H]1[C@@H](C(=O)N1CCOCC1)[C@@H]2CO	–
Cc1cc2ccccc2n1CCC(=O)NC1CCCOC1 (configuration not stated)	–
Cc1nn(CCC#N)c(C)c1Cc1c(Cl)cccc1Cl	-111
CC(=O)NCCc1csc(C2CCCN(C(=O)c3ccc(F)c(Cl)c3)C2)n1 (configuration not stated)	–
COc1ccc2c3c([nH]c2c1)[C@H](CO)N(S(C)(=O)=O)CC31CCN(CC2CCCC2)CC1	–
O=c1ccn2c(n1)O[C@H]1[C@H](O)[C@@H](CO)O[C@H]12	–
CN1CCN(C2CCN(C(=O)Nc3cc(Oc4ccc(NC(=O)C5(C(=O)Nc6ccc(F)cc6)CC5)c(F)c4)ccn3)CC2)CC1	–
CC(=O)Nc1ccc(Cl)c(C(=O)N(C)C2Cc3ccccc3C2)c1	–
CCc1ccc(NC(=O)Cn2ncc3c(N4CCN(c5ccccc5)CC4)ncnc32)cc1	–
COc1ccccc1CNC(=O)C[C@H]1C=C[C@H](NC(=O)CC2CC2)[C@H](CO)O1	–
COc1ccc(N(C)c2ccc3ccc(C(=O)N4CCC(N(C)C)C4)cn23)cc1 (configuration not stated)	–
Cc1noc2nc(C3CC3)cc(C(=O)N3CCCC4(CC3)CNC(=O)O4)c12 (configuration not stated)	–
COc1ccc(-c2cc(-c3ccc4ccccc4c3)n(C)c2-c2ccc(F)cc2)cc1	-93.6
CCCn1ncc(C(=O)N2CCCC(C(=O)c3nccn3C)C2)c1C (configuration not stated)	–
CCOC(=O)[C@@]12CCCN(S(=O)(=O)C3CC3)C[C@@H]1CN(C(C)C)C2	–
CCC(=O)NCCc1nc(N2CCOCC2)ncc1C(=O)Nc1ccccc1	–
CN(Cc1nc2ccc(F)cc2[nH]1)C1CCN(C(=O)c2ccccc2)CC1	–
O=C1NCCN(Cc2ccccc2C(F)(F)F)C1CC(=O)N1CCC(O)CC1 (configuration not stated)	–
CN(C)CC(=O)N1CC2CN(C(=O)Nc3ccccc3)CC2C1 (configuration not stated)	–
CCOc1ccccc1NC(=O)N1CCC2(CC1)NC(=O)c1ccc(Cl)cc1N2CC	–
Cc1cc(Cl)ccc1NC(=O)Cn1ncc2c(N3CCN(c4ccccn4)CC3)ncnc21	–
SMILES	Tg IFNy HTS
CCN1c2cc(C)ccc2-n2cccc2C12CCN(C(=O)Nc1ccccc1C)CC2	–
Cc1cc(C)cc(NC(=O)CN2C(=O)CCc3cc(Br)ccc32)c1	–
CN(c1ccccc1)S(=O)(=O)c1cc2c3c(c1)CCN3C(=O)CC2	–
CC1CCN(S(=O)(=O)c2ccc3c(c2)CCC(=O)N3CC(=O)Nc2ccc3c(c2)OCO3)CC1	–
CC(=O)N1CCC2(CC1)Cc1ccccc1CNC2=O	–
COc1ccc(Cc2nnc(NC(=O)c3cnn4cc(C)cnc34)s2)cc1OC	–
COc1ccc(NC(=O)Cn2nc(C(F)(F)F)c(Br)c2C)cc1OC	–
O=C(Cn1ncc2c(N3CCCC3)ncnc21)Nc1ccc(F)c(Cl)c1	–
Cn1cnc2c(NCc3ccccc3)nc(NCCO)nc21	–
O=C(Cn1ncc2c(N3CCN(c4ccccn4)CC3)ncnc21)NCc1ccc(F)cc1	-99.9
CCOc1ccccc1C(=O)NCCc1csc(-c2cccc(F)c2)n1	-91
COc1ccccc1NC(=O)c1nnn(Cc2nc(-c3cccc(Cl)c3)oc2C)c1C	–
Cc1ccc(C(=O)N2C[C@H]3CN(c4cncnc4)C(=O)[C@H]3C2)o1	–
O=C(c1n[nH]c2c1CCCC2)N1CCC(c2[nH]ncc2-c2ccccc2)CC1	–
Cc1cc(C)cc(C(=O)N2CCC(CO)(CCOc3ccccc3)CC2)c1	–
COCCc1ncc(CN(Cc2ccncc2)Cc2ccc3c(c2)OCO3)cn1	-71
Cc1ccc2cccc(N3C(=O)Nc4ccccc4N3O)c2n1	–
CCCCc1nc(S(=O)(=O)c2ccc(C)cc2)c(N2CCOCC2)o1	–
CN(C)CCCN1c2ccccc2Sc2ccc(Cl)cc21	-80.9!
CCn1c(-c2ccc(F)cc2)cnc1SCC(=O)NCCc1c[nH]c2ccccc12	–
Cc1csc(NC(=O)CN2CCC(c3ccc(F)cc3)CC2)n1	–
CCCc1nc(C)cc(N2CCC(O)(C(=O)O)CC2)n1	–
O=C(/C=C/c1ccccc1)NC(NC(=S)Nc1ccc(Cl)cc1)C(Cl)(Cl)Cl (configuration not stated)	-78
Cc1ccc(NC(=O)c2c(O)c3cccnc3n(-c3ccc(F)cc3)c2=O)c(F)c1	–
O=C(Cn1ncc2c(N3CCN(c4ccccn4)CC3)ncnc21)Nc1ccccc1Cl	–
SMILES	Tg IFNy HTS
CN(C)C(=O)N1CCC(c2cc3c(ncn3C)c(NCc3ccccc3)n2)CC1	–
Cc1nc(-c2ccccc2)sc1-c1nc(-c2ccc(C(C)(C)C)cc2)no1	-77
Cc1cccc(-c2ccc(C(=O)N3CCCCC3CCn3cccn3)cn2)c1 (configuration not stated)	–
Cc1[nH]c2ccc(C(=O)NCc3cc(=O)[nH]c(-c4ccccn4)n3)cc2c1C	–
CC(C)C(=O)NCCc1csc(C2CCCN(C(=O)c3cc4ccccc4[nH]3)C2)n1 (configuration not stated)	–
O=C(C[C@H]1C=C[C@H](NC(=O)Nc2ccccc2F)[C@H](CO)O1)NCc1ccc(-c2ccccc2)cc1	–
COc1ccc(-c2nnc(-c3nc(NCc4ccc(OC)cc4OC)c4ccccc4n3)o2)cc1	–
CN(Cc1cccc2ncccc12)Cc1cnn2cccnc12	–
Cc1cccc(C(=O)N2CCC(C)(C(=O)NCc3ccc(F)cc3F)CC2)c1	–
CCOc1ccccc1-c1noc(-c2nnn(Cc3nc(-c4ccc(C)cc4)oc3C)c2C)n1	–
Cc1nn(-c2ccccc2)nc1C(=O)Sc1ccc(Cl)cc1	–
COc1cc2nccc(Oc3ccc(NC(=O)Nc4ccc(F)cc4F)c(F)c3)c2cc1OC	-75.0
CNC(=O)C[C@H]1CC[C@H]2[C@@H](COc3ccc(NC(=O)c4ccccc4F)cc3C(=O)N2C)O1	–
Cc1cc(NC(=O)N2CCC3(CC2)CC(=O)c2ccccc2O3)ccc1Br	-75
COc1ccccc1-c1noc(CCC(=O)NC[C@H]2C[C@H]3C=C[C@H]2C32CC2)n1	–
Cc1oc(-c2ccccc2)nc1Cc1noc(COc2ccccc2)n1	–
OCC1CCN(Cc2cc3n(n2)CCCNC3)CC1	–
CC(=O)Nc1ncc(S(=O)(=O)NCCn2nc(C)c(C)c2C)s1	–
Nc1nnc(CSCc2ccc(Cl)cc2Cl)s1	–
N=C1OC2(CCN(Cc3ccccc3)CC2)NC12CCN(Cc1ccccc1)CC2	–
